Vif-A3F inh = qHTS for Inhibitors of Vif-A3F Interactions: qHTS | Potency, µM (highest dose often 46.1 µM) | 0.2% of 390,000 active | HeLa A3F-eYFP + Vif (tagged APOBEC3F with the HIV-1 protein that degrades it), YFP fluorescence increase; note: nearly all actives have a fitted effect of over 65% in size
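Fluorescence increase (Ex 488/Em 500-530) after overnight compound treatment at 37 deg C flags inhibition of Vif-driven A3F-eYFP loss in stable HeLa A3F-eYFP/Vif cells seeded overnight beforehand.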
TSHR antag = Antagonists of the Thyroid Stimulating Hormone Receptor: HTS campaign. 0.2% of 330,000 active. activity change, negative = inhibition, % at 11.5 µM. TSHR-expressing cells, TSH-stimulated cAMP HTRF, 2 h; hits give low values. Thyrotropin receptor (Homo sapiens), P16473;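 active = activity change below a set negative limit, meaning inhibition stronger than a set level, cut at about -70% in these data; inconclusive = activity change between two set negative limits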
Target sequence (P16473 whole entry, looked up): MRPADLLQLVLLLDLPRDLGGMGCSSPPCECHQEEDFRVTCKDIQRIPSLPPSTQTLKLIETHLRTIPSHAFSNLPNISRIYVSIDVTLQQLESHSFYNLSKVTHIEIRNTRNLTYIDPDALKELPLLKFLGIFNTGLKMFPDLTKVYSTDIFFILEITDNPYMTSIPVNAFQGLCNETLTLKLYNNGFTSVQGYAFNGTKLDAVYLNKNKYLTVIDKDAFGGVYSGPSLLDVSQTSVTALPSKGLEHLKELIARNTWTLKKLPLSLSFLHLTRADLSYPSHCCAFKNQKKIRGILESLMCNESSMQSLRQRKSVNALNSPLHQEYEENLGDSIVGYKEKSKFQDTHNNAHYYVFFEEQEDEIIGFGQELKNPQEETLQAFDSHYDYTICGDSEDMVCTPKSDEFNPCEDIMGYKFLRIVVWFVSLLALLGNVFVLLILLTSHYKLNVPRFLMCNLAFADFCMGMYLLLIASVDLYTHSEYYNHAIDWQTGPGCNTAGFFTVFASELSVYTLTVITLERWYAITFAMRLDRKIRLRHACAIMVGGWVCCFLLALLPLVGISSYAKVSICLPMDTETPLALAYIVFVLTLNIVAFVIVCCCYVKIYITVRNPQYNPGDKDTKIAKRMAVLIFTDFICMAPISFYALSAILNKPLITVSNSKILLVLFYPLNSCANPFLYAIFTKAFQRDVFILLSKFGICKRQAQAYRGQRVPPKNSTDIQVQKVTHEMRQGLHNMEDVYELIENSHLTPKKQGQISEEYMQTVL
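Inhibition of cAMP made by TSHR-expressing cells under TSH stimulation (4nM final, EC80; 2 h, 37 deg C) is quantified with a one-step lysis HTRF kit, anti-cAMP cryptate versus cAMP-d2.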
Vif-A3G inh = qHTS for Inhibitors of Vif-A3G Interactions: qHTS; DNA dC->dU-editing enzyme APOBEC-3G (Homo sapiens), Q9HC16; HeLa A3G-eYFP + Vif (tagged APOBEC3G with the HIV-1 protein that degrades it), YFP fluorescence, overnight; Potency, µM (titrated, usually from 46.1 µM), actives largely listed as inhibitors; 0.076% of 410,000 active; note: nearly all actives have a fitted effect of over 60% in size
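HeLa cells stably expressing Vif and C-terminally eYFP-tagged A3G, seeded overnight at 37 deg C, then exposed to compound by pintool overnight at 37 deg C. Rise in yellow fluorescence (Ex 488/Em 500-530, Acumen) marks blocked Vif-driven A3G degradation.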
VDR inh = Inhibitors of the vitamin D receptor (VDR): qHTS; VDR-SRC2-3 peptide fluorescence polarization, 2 h; Vitamin D3 receptor (Homo sapiens), P11473; Potency, µM, usual class: inhibitors; 0.93% of 400,000 active; AID 504847, 2011
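Reagent solutions, kept cold and dark, are dispensed first; compounds are then pinned in at 23 nl, plates briefly spun, and incubated 2 h at ambient temperature. Inhibition of VDR–SRC2-3 peptide binding is read by fluorescence polarization.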
PLK1 PBD block = qHTS for Inhibitors of PLK1-PDB (polo-like kinase 1 - polo-box domain): Primary Screen | 2.8% of 360,000 active | Plk1 PBD binding of FITC phosphopeptide, fluorescence polarization | AID 720504, 2013 | Potency, µM, usual class: inhibitors | Serine/threonine-protein kinase PLK1 (Homo sapiens), P53350; note: series mostly up to about 57 µM; nearly all actives have a fitted effect of over 65% in size
Large screens that a line does not name were inactive. Rows were chosen to be rich in hits. Some 3.1% of all compounds tested hit in one or more screens of this group. Unless noted, calls come from the whole dose curve; as a rule, active = well fitted curve in the direction sought with a large enough effect; inconclusive = small, poorly fitted or top-dose-only effect, or another doubt; inactive = no such curve, though single readings can be large; an effect the other way counts as inactive or inconclusive.

COc1ccccc1NC(=O)C1=C(C)Nc2c(C(=O)Nc3ccc(F)cc3)cnn2C1c1cccc([N+](=O)[O-])c1 (configuration not stated)	none (no result: TSHR antag, PLK1 PBD block)
CC1=CCC(C(C)(C)O)CC1 (configuration not stated)	none (no result: Vif-A3F inh, TSHR antag, Vif-A3G inh, PLK1 PBD block)
CCc1ccc(N2CC(C(=O)N/N=C/c3ccccc3)CC2=O)cc1 (configuration not stated)	VDR inh inconclusive, PLK1 PBD block 27µM (no result: TSHR antag)
Cc1cccc(NC(=O)CCN2C(=O)C3C4C=CC(C4)C3C2=O)n1 (configuration not stated)	PLK1 PBD block 12µM
CCOc1cc(CNC(=O)c2cc(-c3ccccc3)n[nH]2)cc(OCC)c1OCC	none (no result: TSHR antag, PLK1 PBD block)
COc1ccc2[nH]c(S(=O)Cc3ncc(C)c(OC)c3C)nc2c1 (configuration not stated)	none (no result: VDR inh)
O=C(O)CN1C(=O)/C(=C/c2ccsc2)SC1=S	none
COc1ccc(N=C2NC(=O)/C(=C/c3ccc(O)c(OC)c3)S2)cc1	Vif-A3F inh inconclusive, Vif-A3G inh inconclusive
O=C(O)/C=C/C(=O)Nc1ccc(C2(c3ccc(NC(=O)/C=C/C(=O)O)cc3)c3ccccc3-c3ccccc32)cc1	TSHR antag -85.9, VDR inh 25.1µM, PLK1 PBD block 29.9µM
COc1ccccc1C(=O)N1CCN(c2cccc(Cl)c2)CC1	Vif-A3G inh inconclusive, PLK1 PBD block 24µM
COCC(=O)C(C(=O)OC)[C@H](CCc1ccccc1)NC(=O)OC (some centres not stated)	none (no result: Vif-A3F inh, TSHR antag, Vif-A3G inh, PLK1 PBD block)
COc1cc(/C=C/C(=O)O)cc(S(=O)(=O)N2CCc3ccccc32)c1OC	none
COc1cccc(CC(=O)Nc2ccc(S(=O)(=O)N3CCCCC3)cc2)c1	none
COc1ccc(Br)cc1/C=N/NC(=O)CN1CCCCC1	TSHR antag -122
Cc1c(C(=O)N2CCCCC2)c(S(=O)(=O)Nc2cccc(Br)c2)c(C)n1C	none
NC(=O)C1CCN(c2nc(-c3ccc(C(F)(F)F)cc3)cs2)CC1	none (no result: Vif-A3F inh, Vif-A3G inh, VDR inh, PLK1 PBD block)
Cc1ccc(-c2nc3c4cnn(-c5cc(Cl)ccc5Cl)c4ncn3n2)cc1	none (no result: Vif-A3F inh, TSHR antag, Vif-A3G inh, PLK1 PBD block)
COc1cccc(C2=NOC(C(=O)NCc3ccccc3)C2)c1 (configuration not stated)	Vif-A3G inh inconclusive
Cc1cc(NC(=O)CSc2nnc(C3COc4ccccc4O3)o2)no1 (configuration not stated)	none
O=c1c2ccccc2sn1-c1ccc(S(=O)(=O)N2CCCCC2)cc1	PLK1 PBD block 1.34µM (no result: TSHR antag)
CCOc1ccc(NC(=O)C(=O)NCCN2CCN(S(=O)(=O)c3ccccc3)CC2)cc1	VDR inh inconclusive, PLK1 PBD block 24µM
O=C1c2ccccc2OCOc2ccccc21	none
CCOC(=O)c1ccc(/C=C2/C=C(c3ccccc3)N(c3ccc(Cl)c(C(=O)O)c3)C2=O)cc1	Vif-A3F inh 13µM, Vif-A3G inh inconclusive, VDR inh inconclusive
CC(C)(C)n1ncc2c(=O)n(Cc3cc(Cl)ccc3Cl)cnc21	none (no result: Vif-A3F inh, TSHR antag, VDR inh, PLK1 PBD block)
COc1ccc(/C=C/c2cnccn2)cc1OC	none (no result: Vif-A3F inh, TSHR antag, VDR inh, PLK1 PBD block)
CCOC(=O)C1=C(C#N)C(C(=O)OCC)c2ncccc21 (configuration not stated)	PLK1 PBD block 3.4µM (no result: TSHR antag, VDR inh)
COc1ccc(N(C(=O)c2ccccc2)S(=O)(=O)c2cccs2)cc1	VDR inh 22µM, PLK1 PBD block 19µM
Cc1cccn2c(=O)c(/C=C(\C#N)C(=O)NC3CCS(=O)(=O)C3)c(Oc3ccc(F)cc3)nc12 (configuration not stated)	VDR inh 20µM

Assay outcomes as filed in PubChem.
